We go through 16 compounds from PubChem BioAssay (NCI).

Holding throughout (assay): NCI-60 one-dose screen, 48 h (100 = growth as untreated, 0 = no growth, -100 = all killed)
Holding throughout (conditions): 10 µM unless noted

The subject of test [1] is T-47D breast.
The test system of test [2] is BT-549 breast.
Test [3] has as its system MDA-MB-435 melanoma.
Test [4] concerns SW-620 colon.
For test [5], the system named is MCF7 breast.
Test [6] has as its system HCT-116 colon.
Test [7] has as its system HCC-2998 colon.
Test [8] deals with KM12 colon.

Each structure is given as a SMILES string. This is part of a sample that, as a whole, favours compounds with a hit. Of some 83,000 tested, about 20% had one in any assay.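 Negative percent growth values reflect cell death: -40 means 40% of the cells present at the start died, and -100 means all died.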 Unmarked numbers belong to inactive results. Active and inactive are the calls of the source. How the source made its calls: active means growth percent below 10; inactive means the rest.

In the case of `NC(N)=Nc1nc2ccccc2o1`, the growth was 98.3% in test [1]; 89.9% in test [2]; 122% in test [3]; 95.7% in test [4]; 96.8% in test [5]; 95.5% in test [6]. Besides, the results for the growth in test [7] and in test [8] were 82.5% and 95.9%, respectively.
On to `CCN(CC)CCOc1ccc(Cl)c(C)c1`, for which the growth was 104% in test [1]; 112% in test [2]; 106% in test [3]; 106% in test [4]; 96.2% in test [5]; 98.5% in test [6]. Moreover, the figures for the growth in test [7] and in test [8] were 90.6% and 105%, respectively.
On to `CCCCCCCCCCCCNC(=O)[C@H]1CSC(c2cc(Br)cs2)N1` (stereo partly drawn), for which the growth in test [1] is 39.4%; in test [2], -58.4% (active); in test [3], -90.3% (active); in test [4], -34.2% (active); in test [5], 49%; in test [6] it was -82% (active). Also, the figures for the growth in test [7] and in test [8] were 54.3% and -55.3% (active), respectively.
In the case of `FC(F)(F)c1cccc(-c2cn3c(ccc4ccccc43)n2)c1`, the growth in test [1] is 46.5%; in test [2], 91.1%; in test [3] it was 100%; in test [4] it was 89.5%; in test [5], 41%; in test [6], 88%. The growth in test [7] was 105%; in test [8], 91%.
With `CC1(c2ccc(Cl)cc2)OC(=O)CC(=O)O1`, the growth was 95.3% in test [1]; 109% in test [2]; 106% in test [3]; 105% in test [4]; 101% in test [5]; 100% in test [6]. Further, the results for the growth in test [7] and in test [8] were 102% and 110%, respectively.
Consider `Fc1ccccc1-c1nc(-c2nc3cc(Cl)c(Cl)cc3[nH]2)c2ccccn12`, for which the growth in test [1] is 31.5%; in test [2], 88.9%; in test [3] it was 73.6%; in test [4], 80.2%; in test [5] it was 40.5%; in test [6], 37.7%. For the same compound, the growth in test [7] was 96.2%; in test [8], 80.5%.
Turning to `O=C(Nc1ccc(Cl)c(Cl)c1)NS(=O)(=O)c1cnccc1Oc1ccc(F)cc1`, the growth in test [1] was -0.777% (active); in test [2], 93.7%; in test [3] it was 86.8%; in test [4], 65.3%; in test [5], 58.6%; in test [6], 41.3%. Moreover, the growth is 76.7% in test [7] and 48.7% in test [8].
In the case of `Clc1ccc2c(NC3CCC(NC4CCCCC4)CC3)ccnc2c1` (stereo not drawn), the growth in test [1] was 48.1%; in test [2], 86.8%; in test [3] it was 26.8%; in test [4], 32.7%; in test [5], 37.8%; in test [6] it was 35.8%. Besides, the growth was 65.2% in test [7] and 67.2% in test [8].
As for `CCOC(=O)C1=C(C)NC(C)=C(C(=O)OCC)C1(C)C`, the growth in test [1] was 95%; in test [2], 93.6%; in test [3], 116%; in test [4] it was 117%; in test [5] it was 98.9%; in test [6] it was 100%. The growth in test [7] was 108%; in test [8], 118%.
Take `O=C1CCCCC1(c1ccccc1)c1ccccc1`: the growth was 95% in test [1]; 114% in test [2]; 101% in test [3]; 101% in test [4]; 105% in test [5]; 98.4% in test [6]. Also, the results for the growth in test [7] and in test [8] were 92.2% and 100%, respectively.
For `COc1ccc2[nH]c(C(=O)OCc3ccc4c(Cl)cc(Cl)c(O)c4n3)cc2c1`, the growth in test [1] was -65.9% (active); in test [2], -88.3% (active); in test [3] it was -85% (active); in test [4] it was -68.2% (active); in test [5] it was -21.3% (active); in test [6], -92.3% (active). Moreover, the growth was -39.7% (active) in test [7] and -31% (active) in test [8].
`CSc1nc2c(c(=O)[nH]1)C(c1ccc(C)cc1)C=C(C(=O)O)N2` (stereo not drawn): the growth is 96.6% in test [1]; 93.6% in test [2]; 102% in test [3]; 99.8% in test [4]; 101% in test [5]; 109% in test [6]. Also, the growth in test [7] was 102%; in test [8], 112%.
Consider `COc1ccc(-c2nc(N3CCCC3=O)sc2Br)cc1OC`, for which the growth in test [1] was 89.2%; in test [2] it was 93.2%; in test [3] it was 93.5%; in test [4] it was 102%; in test [5], 96.9%; in test [6], 97.4%. In addition, the growth is 108% in test [7] and 92.7% in test [8].
As for `NC1N=C(SCC(=O)N2CCN(c3cc4c(cc3F)c(=O)c(C(=O)O)cn4C3CC3)CC2)NC(=O)/C1=C/c1ccc(Cl)cc1` (stereo not drawn), the growth in test [1] was 97.9%; in test [2], 122%; in test [3], 105%; in test [4], 104%; in test [5] it was 105%; in test [6] it was 101%. Moreover, the growth in test [7] is 109%; in test [8] it was 107%.
`O=C(N/N=C/C=C\c1ccccc1)C(=O)N/N=C/C=C/c1ccccc1`: the growth was 100% in test [1]; 102% in test [2]; 121% in test [3]; 106% in test [4]; 100% in test [5]; 104% in test [6]. The growth in test [7] and in test [8] was 109% each time.
As for `C=C(C)[C@@H]1C[C@@H]2Cc3ccc(Cl)c(C)c3N1O2`, the growth in test [1] is 89.1%; in test [2] it was 101%; in test [3] it was 94.4%; in test [4] it was 106%; in test [5] it was 107%; in test [6], 95.9%. The growth in test [7] is 90.5%; in test [8], 104%.
